Source: PubChem BioAssay AID1159580 (chemical genetic matrix, 2015)
Hit rate of the full screen: of about 5,500 compounds, about 2,000 (36%) were called active. About 18% were inconclusive and are not listed. Cut-off read from the data, not from the text of the source: active = normalized growth mostly below about 0.91 (no sharp cut-off); inconclusive = no clear call, values can overlap the other calls; inactive = mostly above about 0.92. The list shows a part of the results.

Assay: chemical genetic growth profiling, strain panel (AID 1159580);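 note: tested at 20 µM; growth read once vehicle control cultures reached saturation at 30 °C; 1 = growth at the plate median or of vehicle wells; lower values mean less growth of the strain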
Conditions: growth OD

Measured: normalized growth

C[C@H](N)[C@H](O)c1ccccc1
inactive: S. cerevisiae deletion strains, locus YBR021W, strain FUR4, stronger effect = lower value 0.997 | S. cerevisiae deletion strains, locus YBR229C, strain ROT2, stronger effect = lower value 1 | S. cerevisiae deletion strains, locus YCL029C, strain bik1, stronger effect = lower value 1 | S. cerevisiae deletion strains, locus YDL035C, strain GPR1, stronger effect = lower value 1.01 | S. cerevisiae deletion strains, locus YDL074C, strain BRE1, stronger effect = lower value 1.01 | S. cerevisiae deletion strains, locus YDL101C, strain DUN1, stronger effect = lower value 0.949 | S. cerevisiae deletion strains, locus YDL134C, strain PPH21, stronger effect = lower value 1 | S. cerevisiae deletion strains, locus YDL185W, strain tfp1, stronger effect = lower value 0.991 | S. cerevisiae deletion strains, locus YDL192W, strain arf1, stronger effect = lower value 1 | S. cerevisiae deletion strains, locus YDR101C, strain arx1, stronger effect = lower value 1 | S. cerevisiae deletion strains, locus YDR150W, strain NUM1, stronger effect = lower value 1.01 | S. cerevisiae deletion strains, locus YDR162C, strain NBP2, stronger effect = lower value 1.01 | S. cerevisiae deletion strains, locus YDR318W, strain mcm21, stronger effect = lower value 0.993 | S. cerevisiae deletion strains, locus YDR388W, stronger effect = lower value 0.993 | S. cerevisiae deletion strains, locus YDR502C, strain sam2, stronger effect = lower value 0.994 | S. cerevisiae deletion strains, locus YEL061C, strain CIN8, stronger effect = lower value 1 | S. cerevisiae deletion strains, locus YER110C, stronger effect = lower value 0.997 | S. cerevisiae deletion strains, locus YER155C, strain BEM2, stronger effect = lower value 0.998 | S. cerevisiae deletion strains, locus YER167W, strain BCK2, stronger effect = lower value 1 | S. cerevisiae deletion strains, locus YGL078C, strain dbp3, stronger effect = lower value 0.996 | S. cerevisiae deletion strains, locus YGL086W, strain mad1, stronger effect = lower value 0.991 | S. cerevisiae deletion strains, locus YGL248W, strain PDE1, stronger effect = lower value 1 | S. cerevisiae deletion strains, locus YGR078C, strain PAC10, stronger effect = lower value 1.01 | S. cerevisiae deletion strains, locus YGR135W, strain pre9, stronger effect = lower value 0.998 | S. cerevisiae deletion strains, locus YGR229C, strain SMI1, stronger effect = lower value 1 | S. cerevisiae deletion strains, locus YGR252W, strain gcn5, stronger effect = lower value 1.01 | S. cerevisiae deletion strains, locus YHR030C, strain SLT2, stronger effect = lower value 1 | S. cerevisiae deletion strains, locus YHR079C, strain IRE1 (second series), stronger effect = lower value 0.997 | S. cerevisiae deletion strains, locus YHR094C, strain hxt1, stronger effect = lower value 0.996 | S. cerevisiae deletion strains, locus YHR129C, strain ARP1, stronger effect = lower value 1.01 | S. cerevisiae deletion strains, locus YHR200W, strain rpn10, stronger effect = lower value 0.995 | S. cerevisiae deletion strains, locus YIL066C, strain RNR3, stronger effect = lower value 1 | S. cerevisiae deletion strains, locus YIL073C, strain SPO22, stronger effect = lower value 1.03 | S. cerevisiae deletion strains, locus YIL125W, strain kgd1, stronger effect = lower value 0.994 | S. cerevisiae deletion strains, locus YIR030C, strain dcg1, stronger effect = lower value 0.996 | S. cerevisiae deletion strains, locus YJL095W, strain BCK1, stronger effect = lower value 1.02 | S. cerevisiae deletion strains, locus YJL134W, strain LCB3, stronger effect = lower value 1 | S. cerevisiae deletion strains, locus YJL168C, strain set2, stronger effect = lower value 0.995 | S. cerevisiae deletion strains, locus YJL187C, strain SWE1 (second series), stronger effect = lower value 1.01 | S. cerevisiae deletion strains, locus YJR043C, strain POL32, stronger effect = lower value 0.982 | S. cerevisiae deletion strains, locus YKL009W, strain mrt4, stronger effect = lower value 0.989 | S. cerevisiae deletion strains, locus YKL068W, stronger effect = lower value 0.999 | S. cerevisiae deletion strains, locus YKL085W, strain MDH1 (second series), stronger effect = lower value 0.989 | S. cerevisiae deletion strains, locus YKL085W, strain MDH1, stronger effect = lower value 0.989 | S. cerevisiae deletion strains, locus YKL190W, strain CNB1, stronger effect = lower value 1 | S. cerevisiae deletion strains, locus YKR001C, strain vps1, stronger effect = lower value 0.99 | S. cerevisiae deletion strains, locus YLR039C, strain RIC1, stronger effect = lower value 0.993 | S. cerevisiae deletion strains, locus YLR058C, strain SHM2, stronger effect = lower value 1 | S. cerevisiae deletion strains, locus YLR102C, strain apc9, stronger effect = lower value 1 | S. cerevisiae deletion strains, locus YLR262C, strain YPT6, stronger effect = lower value 1.01 | S. cerevisiae deletion strains, locus YLR268W, strain sec22, stronger effect = lower value 0.99 | S. cerevisiae deletion strains, locus YLR330W, strain CHS5, stronger effect = lower value 0.999 | S. cerevisiae deletion strains, locus YLR342W, strain FKS1 (second series), stronger effect = lower value 1.01 | S. cerevisiae deletion strains, locus YLR371W, strain rom2, stronger effect = lower value 1 | S. cerevisiae deletion strains, locus YLR418C, strain cdc73, stronger effect = lower value 0.978 | S. cerevisiae deletion strains, locus YML016C, strain PPZ1, stronger effect = lower value 1 | S. cerevisiae deletion strains, locus YML032C, strain rad52, stronger effect = lower value 0.984 | S. cerevisiae deletion strains, locus YML124C, strain tub3, stronger effect = lower value 0.998 | S. cerevisiae deletion strains, locus YMR078C, strain ctf18, stronger effect = lower value 0.993 | S. cerevisiae deletion strains, locus YMR223W, strain ubp8, stronger effect = lower value 1 | S. cerevisiae deletion strains, locus YMR263W, strain SAP30, stronger effect = lower value 1 | S. cerevisiae deletion strains, locus YMR307W, strain GAS1, stronger effect = lower value 0.983 | S. cerevisiae deletion strains, locus YNL067W, strain RPL9B, stronger effect = lower value 1 | S. cerevisiae deletion strains, locus YNL128W, strain TEP1, stronger effect = lower value 1.01 | S. cerevisiae deletion strains, locus YNL153C, strain GIM3, stronger effect = lower value 1 | S. cerevisiae deletion strains, locus YNL233W, strain BNI4, stronger effect = lower value 0.996 | S. cerevisiae deletion strains, locus YNL250W, strain rad50, stronger effect = lower value 0.984 | S. cerevisiae deletion strains, locus YNL271C, strain bni1, stronger effect = lower value 0.998 | S. cerevisiae deletion strains, locus YNL298W, strain CLA4, stronger effect = lower value 1 | S. cerevisiae deletion strains, locus YNL307C, strain MCK1, stronger effect = lower value 0.999 | S. cerevisiae deletion strains, locus YNL322C, strain KRE1, stronger effect = lower value 1 | S. cerevisiae deletion strains, locus YNR052C, strain pop2, stronger effect = lower value 1 | S. cerevisiae deletion strains, locus YOL006C, strain TOP1, stronger effect = lower value 1.02 | S. cerevisiae deletion strains, locus YOL012C, strain htz1 1.73 | S. cerevisiae deletion strains, locus YOL147C, strain pex11, stronger effect = lower value 0.996 | S. cerevisiae deletion strains, locus YOR061W, strain CKA2, stronger effect = lower value 0.998 | S. cerevisiae deletion strains, locus YOR069W, strain VPS5, stronger effect = lower value 1 | S. cerevisiae deletion strains, locus YOR136W, strain idh2, stronger effect = lower value 0.996 | S. cerevisiae deletion strains, locus YOR144C, strain elg1, stronger effect = lower value 0.995 | S. cerevisiae deletion strains, locus YOR184W, strain ser1, stronger effect = lower value 0.985 | S. cerevisiae deletion strains, locus YOR316C, strain cot1, stronger effect = lower value 0.999 | S. cerevisiae deletion strains, locus YPL055C, strain LGE1, stronger effect = lower value 1.01 | S. cerevisiae deletion strains, locus YPR119W, strain clb2, stronger effect = lower value 0.999 | S. cerevisiae deletion strains, locus YPR141C, strain kar3, stronger effect = lower value 0.996 | S. cerevisiae deletion strains, locus YPR163C, strain tif3, stronger effect = lower value 0.994 | S. cerevisiae deletion strains, locus YPR167C, strain met16, stronger effect = lower value 1 | S. cerevisiae deletion strains, strain wtn01, stronger effect = lower value 0.983 | S. cerevisiae strains, strain wild type, stronger effect = lower value 1
